Assay results reported in PubChem BioAssay (NCATS).
Several values for one entry are separate records, joined by “and”; a condition that tells them apart may be missing. Identical values can stand only once. Records with an inconclusive call do not appear. Entries that show only a call come without a potency. Activity calls are given as the source filed them. Unless noted, the call rests on the fitted dose curve; in most records, active means well fitted curve in the direction sought with a large enough effect; inconclusive means small, poorly fitted or top-dose-only effect, or another doubt; inactive means no such curve, though single readings can be large; an effect the other way counts as inactive or inconclusive.

Tests used:
[1] = Validation screen for small molecules that induce genotoxicity in human embryonic kidney (HEK293T) cells expressing luciferase-tagged ELG1 (AID 493106)
Outline: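 HEK293T cells expressing luciferase-tagged ELG1 were exposed to compound or DMSO vehicle for 16 hr at 37 °C, 5% CO2. Genotoxic stress raises ELG1 levels, so increased luciferase signal after ONE-Glo addition and 30 min at room temperature marks hits.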

[2] = target: ATPase family AAA domain-containing protein 5 (Homo sapiens) (UniProt Q96QE3); assay: Validation screen for small molecules that inhibit ELG1-dependent DNA repair in human embryonic kidney (HEK293T) cells expressing luciferase-tagged ELG1 (AID 493107);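 further: cells co-treated with the DNA-damaging agent 5-fluorouridine alongside compound; series mostly up to about 46 µM; inhibitors lower the ELG1-luciferase luminescence signal; nearly all actives have a fitted effect of over 70% in size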
Chain of ATPase family AAA domain-containing protein 5 (Homo sapiens) (Q96QE3 whole entry, looked up, the tested form may be a part): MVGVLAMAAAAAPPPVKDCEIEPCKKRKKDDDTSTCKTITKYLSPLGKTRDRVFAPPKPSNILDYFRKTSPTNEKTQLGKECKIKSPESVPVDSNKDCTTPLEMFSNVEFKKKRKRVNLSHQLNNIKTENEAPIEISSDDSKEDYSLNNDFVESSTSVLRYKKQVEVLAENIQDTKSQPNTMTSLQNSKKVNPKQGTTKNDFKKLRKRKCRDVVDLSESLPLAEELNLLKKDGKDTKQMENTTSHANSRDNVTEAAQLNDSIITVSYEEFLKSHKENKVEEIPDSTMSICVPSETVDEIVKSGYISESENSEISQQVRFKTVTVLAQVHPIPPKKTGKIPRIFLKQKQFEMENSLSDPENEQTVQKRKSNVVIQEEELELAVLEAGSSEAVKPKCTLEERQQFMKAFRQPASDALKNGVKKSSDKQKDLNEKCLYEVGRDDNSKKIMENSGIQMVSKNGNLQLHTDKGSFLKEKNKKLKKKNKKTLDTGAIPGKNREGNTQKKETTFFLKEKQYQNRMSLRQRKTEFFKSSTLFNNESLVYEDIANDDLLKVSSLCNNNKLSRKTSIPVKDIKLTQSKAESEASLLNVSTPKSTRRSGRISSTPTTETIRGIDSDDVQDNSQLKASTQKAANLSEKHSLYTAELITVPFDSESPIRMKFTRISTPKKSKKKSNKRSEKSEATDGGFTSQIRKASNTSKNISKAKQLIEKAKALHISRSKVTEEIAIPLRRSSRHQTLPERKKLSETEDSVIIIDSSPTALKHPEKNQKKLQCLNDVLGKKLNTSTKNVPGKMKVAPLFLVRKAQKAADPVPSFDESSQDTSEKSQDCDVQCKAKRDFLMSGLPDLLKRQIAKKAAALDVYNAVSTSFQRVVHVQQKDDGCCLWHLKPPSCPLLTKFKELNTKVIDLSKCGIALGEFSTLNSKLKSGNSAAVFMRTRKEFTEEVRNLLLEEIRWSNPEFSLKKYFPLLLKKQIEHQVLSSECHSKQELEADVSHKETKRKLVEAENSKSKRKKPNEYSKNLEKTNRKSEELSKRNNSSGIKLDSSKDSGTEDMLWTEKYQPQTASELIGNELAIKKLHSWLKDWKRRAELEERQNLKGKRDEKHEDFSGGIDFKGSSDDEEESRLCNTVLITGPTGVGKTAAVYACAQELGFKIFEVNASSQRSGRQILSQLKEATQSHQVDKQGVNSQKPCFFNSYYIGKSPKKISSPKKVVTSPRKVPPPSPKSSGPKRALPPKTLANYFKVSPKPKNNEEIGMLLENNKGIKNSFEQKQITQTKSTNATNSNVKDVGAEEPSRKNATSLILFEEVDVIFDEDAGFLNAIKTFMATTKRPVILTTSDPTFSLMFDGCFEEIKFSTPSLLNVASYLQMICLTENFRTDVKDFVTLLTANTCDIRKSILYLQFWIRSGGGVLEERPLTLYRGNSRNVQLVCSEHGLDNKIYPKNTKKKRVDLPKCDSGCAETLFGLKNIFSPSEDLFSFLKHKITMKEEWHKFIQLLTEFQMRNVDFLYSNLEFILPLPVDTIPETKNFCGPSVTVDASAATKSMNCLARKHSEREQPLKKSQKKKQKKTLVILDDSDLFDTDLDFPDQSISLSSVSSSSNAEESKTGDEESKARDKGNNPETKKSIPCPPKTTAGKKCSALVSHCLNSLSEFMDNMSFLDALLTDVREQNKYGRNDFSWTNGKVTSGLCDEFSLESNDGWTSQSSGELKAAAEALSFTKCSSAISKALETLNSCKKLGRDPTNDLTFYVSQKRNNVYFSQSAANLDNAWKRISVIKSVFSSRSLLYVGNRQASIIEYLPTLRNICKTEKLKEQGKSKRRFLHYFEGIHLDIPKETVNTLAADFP
Outline: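 HEK293T cells expressing luciferase-tagged ELG1 were co-treated with 5-fluorouridine and compound or DMSO for 16 hr at 37 °C, 5% CO2. Luciferase activity was then read with ONE-Glo after 30 min at room temperature; suppressed signal indicates blocked ELG1 function.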

[3] = Nrf2 qHTS screen for inhibitors: Validation (AID 493153; active means well fitted inhibition curve with a large enough effect in the main read-out, with a control signal flat, not every such curve was filed as active); settings: Potency: luciferase luminescence; viability change: measured here: cytotoxicity max response
Outline: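 A549 cells carrying an ARE-driven firefly luciferase reporter, in 5% FBS OPTI-MEM, were treated with compounds in concentration-response for 18-24 h at 37°C. Viability was read by CellTiter-Fluor fluorescence, then Nrf2 activity by luciferase luminescence.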

[4] = qHTS for Inhibitors of Cell Surface uPA Generation: Validation Assay (AID 493164);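 further: RAW 264.7 macrophage cells exposed to compound for 18 h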
Outline: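 RAW 264.7, 4000 cells/well, o/n plating; cpd 7-pt 1:5 dilution 2.45 nM–38.3 uM final; 18 h, 37 C/5% CO2; ATP-Lite, 5 s luminescence exposure.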

[5] = target: Galactokinase (Homo sapiens) (UniProt P51570); assay: qHTS Validation Assay for Inhibitors of Human Galactokinase (GALK) (AID 493189)
Chain of Galactokinase (Homo sapiens) (P51570 whole entry, looked up): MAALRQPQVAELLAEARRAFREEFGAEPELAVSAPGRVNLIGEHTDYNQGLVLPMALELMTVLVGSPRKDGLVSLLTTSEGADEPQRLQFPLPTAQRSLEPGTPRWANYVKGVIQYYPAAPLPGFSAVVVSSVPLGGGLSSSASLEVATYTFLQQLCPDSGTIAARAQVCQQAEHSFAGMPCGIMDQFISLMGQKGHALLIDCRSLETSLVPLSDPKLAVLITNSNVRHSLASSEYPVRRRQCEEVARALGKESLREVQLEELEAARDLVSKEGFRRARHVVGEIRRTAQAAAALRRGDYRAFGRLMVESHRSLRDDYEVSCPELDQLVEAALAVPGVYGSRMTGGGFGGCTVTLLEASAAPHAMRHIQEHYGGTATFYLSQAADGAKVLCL
Outline: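 GALK (5 nM) with 35 uM ATP and 100 uM galactose in HEPES pH8.0, MgCl2, NaCl, DTT, BSA; 1 h at room temperature. Residual ATP read by Kinase-Glo Plus luminescence after 10 min.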

[6] = target: Peptidyl-prolyl cis-trans isomerase NIMA-interacting 1 (Homo sapiens) (UniProt Q13526); assay: qHTS Validation Assay to Find Inhibitors of Pin1 (AID 504536; active means well fitted inhibition curve with a large enough effect in the polarisation, with a control signal flat, not every such curve was filed as active; the % refers to the polarisation)
Chain of Peptidyl-prolyl cis-trans isomerase NIMA-interacting 1 (Homo sapiens) (Q13526 whole entry, looked up): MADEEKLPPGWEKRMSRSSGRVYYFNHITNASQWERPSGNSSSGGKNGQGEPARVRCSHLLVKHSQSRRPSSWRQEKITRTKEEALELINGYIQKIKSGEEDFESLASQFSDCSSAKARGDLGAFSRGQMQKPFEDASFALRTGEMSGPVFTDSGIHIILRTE
Outline: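 Fluorescence polarization competition: compounds (titration) displace HiFluor-488-labeled Pin1-1b peptide from Pin1 (0.3 uM final) in pH 7.5 HEPES buffer with DTT, 10 min at room temperature; %Activity normalized to no-enzyme wells, curves fitted.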

[7] = target: Phosphoglycerate kinase, glycosomal (Trypanosoma brucei brucei) (UniProt P07378); assay: qHTS Validation Assay to Find Inhibitors of Phosphoglycerate Kinase (AID 504547)
Chain of Phosphoglycerate kinase, glycosomal (Trypanosoma brucei brucei) (P07378 whole entry, looked up): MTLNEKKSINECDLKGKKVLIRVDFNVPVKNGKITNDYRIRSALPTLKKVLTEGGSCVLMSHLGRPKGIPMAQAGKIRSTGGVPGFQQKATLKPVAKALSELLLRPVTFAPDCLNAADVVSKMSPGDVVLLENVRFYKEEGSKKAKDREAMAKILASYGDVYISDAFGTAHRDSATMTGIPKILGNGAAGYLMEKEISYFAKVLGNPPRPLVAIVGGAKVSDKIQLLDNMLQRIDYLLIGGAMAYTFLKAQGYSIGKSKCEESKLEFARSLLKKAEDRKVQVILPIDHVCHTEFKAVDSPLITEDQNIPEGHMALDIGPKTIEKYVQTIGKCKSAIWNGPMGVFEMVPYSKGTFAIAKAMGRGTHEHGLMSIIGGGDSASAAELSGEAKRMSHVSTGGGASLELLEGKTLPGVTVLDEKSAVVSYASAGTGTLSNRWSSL
Outline: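 PGK activity was coupled to GAPDH (100nM final), which generates the unstable substrate 1,3-bisphosphoglycerate in-well. Reactions ran 60 minutes at room temperature in 100mM TEA pH 7.6, 5mM MgCl2, 0.01% Tween-20, then Kinase-Glo Plus luminescence was read.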

[8] = Validation screen for small molecules that induce DNA re-replication in SW480 colon adenocarcinoma cells (AID 504364)
Outline: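 SW480 cells seeded at 250 per well were exposed to compound or DMSO for 48 hr at 37 C, 5% CO2, then stained with Hoechst for 40 min. DNA content per nucleus was imaged (405 nm ex, 500-530 nm em).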

[9] = target: Thyrotropin-releasing hormone receptor (Homo sapiens) (UniProt P34981); assay: qHTS for Small Molecule Agonists and Allosteric Enhancers of Human TRH Receptor: Validation Screen for Agonists (AID 493127;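 active means calcium activation more than 3 SD above the typical response in the agonist read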;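 further: intracellular calcium rise by fluo-8 fluorescence before TRH EC20 addition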); settings: TRH receptor agonist cell assay; at 2 µM; stronger effect = higher value
Chain of Thyrotropin-releasing hormone receptor (Homo sapiens) (P34981 whole entry, looked up): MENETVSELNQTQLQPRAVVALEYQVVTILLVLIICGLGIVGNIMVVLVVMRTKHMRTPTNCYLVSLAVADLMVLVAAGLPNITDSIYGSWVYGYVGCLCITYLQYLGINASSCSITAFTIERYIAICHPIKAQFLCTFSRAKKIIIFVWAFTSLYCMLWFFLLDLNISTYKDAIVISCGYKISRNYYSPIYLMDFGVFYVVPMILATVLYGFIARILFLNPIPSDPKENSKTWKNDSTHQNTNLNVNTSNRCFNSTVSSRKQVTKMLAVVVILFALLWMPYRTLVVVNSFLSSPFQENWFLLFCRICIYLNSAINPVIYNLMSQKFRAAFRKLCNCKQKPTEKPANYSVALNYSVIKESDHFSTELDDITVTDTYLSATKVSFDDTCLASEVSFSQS
Outline: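 TRHR-expressing cells were plated overnight in serum-containing medium, then loaded with fluo-8 calcium dye at room temperature for 30 min–1.5 h. After a 10 s baseline, compound was pin-transferred and calcium fluorescence (ex 480/em 530) read kinetically for agonist response.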

[10] = target: ATP-dependent 6-phosphofructokinase (Trypanosoma brucei brucei) (UniProt O15648); assay: qHTS Assay to Find Inhibitors of T. brucei phosphofructokinase: hit validation (AID 492961); further: series mostly up to about 51 µM
Chain of ATP-dependent 6-phosphofructokinase (Trypanosoma brucei brucei) (O15648 whole entry, looked up): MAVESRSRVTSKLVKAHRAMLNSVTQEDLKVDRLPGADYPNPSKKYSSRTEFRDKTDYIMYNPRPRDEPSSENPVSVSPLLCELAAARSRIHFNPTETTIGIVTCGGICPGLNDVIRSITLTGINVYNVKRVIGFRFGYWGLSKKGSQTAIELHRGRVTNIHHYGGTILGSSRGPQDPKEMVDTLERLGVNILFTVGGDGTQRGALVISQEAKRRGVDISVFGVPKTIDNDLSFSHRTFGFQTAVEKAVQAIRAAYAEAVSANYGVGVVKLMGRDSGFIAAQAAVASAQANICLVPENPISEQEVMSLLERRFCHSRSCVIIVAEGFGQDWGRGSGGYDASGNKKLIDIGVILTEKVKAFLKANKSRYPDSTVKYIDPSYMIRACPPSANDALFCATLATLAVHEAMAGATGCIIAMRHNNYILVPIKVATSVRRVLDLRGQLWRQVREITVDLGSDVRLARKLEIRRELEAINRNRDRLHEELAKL
Outline: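 Luminescence from ADP-Glo reports ADP generated as T. brucei PFK (1.25 nM) phosphorylates 0.5 mM fructose-6-phosphate using 0.1 mM ATP. Reactions ran 45 min at room temperature, pH 8.0.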

Row | Structure (SMILES) | Potency [1] | Potency [2] | Potency [3] | viability change [3] | outcome [4] | Potency [5] | Potency [6] | Potency [7] | Potency [8] | activation [9] | Potency [10]
1 | CN1C2CCC1CC(OC(=O)C(CO)c1ccccc1)C2 (stereo unspecified) | inactive | inactive | inactive | 0.769% and 1.89% | inactive | inactive | inactive | inactive |  |  | 
2 | O=C(c1ccc(F)cc1)C1CCN(CCn2c(=O)[nH]c3ccccc3c2=O)CC1 | inactive | inactive | inactive | 2.61% | inactive | inactive | inactive | inactive | inactive |  | 
3 | NC(CO)C(=O)NNCc1ccc(O)c(O)c1O (stereo unspecified) | inactive | inactive | inactive | -7.62% | inactive | inactive | inactive | inactive | inactive |  | 
4 | Cc1ccccc1N1C(=O)c2cc(S(N)(=O)=O)c(Cl)cc2NC1C (stereo unspecified) | inactive | inactive | inactive | 10.1% | inactive | inactive | inactive | inactive | inactive |  | 
5 | CC(C(=O)O)c1cccc(C(=O)c2ccccc2)c1 (stereo unspecified) | inactive | inactive | inactive | -3.76% | inactive | inactive | inactive | inactive | inactive | 1.12% (inactive) | 
6 | Nc1ccn([C@H]2CC[C@@H](CO)O2)c(=O)n1 | inactive | inactive | inactive | -1.24% | inactive | inactive | inactive | inactive |  | 0.938% (inactive) | 
7 | Cc1cn([C@H]2C[C@H](N=[N+]=[N-])[C@@H](CO)O2)c(=O)[nH]c1=O |  | inactive | inactive | 8.03% | inactive |  |  | inactive |  |  | inactive
8 | CC(C)NCC(O)c1ccc(O)c(O)c1 (stereo unspecified) | inactive | inactive | inactive | -5.16% | inactive | inactive | inactive | inactive | inactive | 0.688% (inactive) and 0.188% (inactive) | 
9 | Clc1ccc2c(c1)C(N1CCNCC1)=Nc1ccccc1O2 | inactive | inactive |  |  | inactive | inactive | inactive | inactive | inactive | 4.19% (inactive) | 
10 | Cn1cnc2c1c(=O)[nH]c(=O)n2C | inactive | inactive | inactive | -9.08% | inactive | inactive | inactive | inactive |  | 0.562% (inactive) | 
11 | COc1ccccc1OCC(O)CN1CCN(CC(=O)Nc2c(C)cccc2C)CC1 (stereo unspecified) | inactive | inactive | inactive | -3.01% | inactive | inactive | inactive | inactive |  | 0.375% (inactive) | 
12 | CN(C)CCOC(c1ccccc1)c1ccccc1 | inactive | inactive | inactive | 2.71% | inactive | inactive | inactive | inactive |  | -3.31% (inactive) | 
13 | NC(=O)OCC(COC(N)=O)c1ccccc1 | inactive | inactive | inactive | 2.5% | inactive | inactive | inactive | inactive |  | 0.5% (inactive) | 
14 | NCCc1cnc[nH]1 | inactive | inactive | inactive | 1.05% | inactive | inactive | inactive | inactive |  | 1.06% (inactive) | 
15 | CCCNCC(O)COc1ccccc1C(=O)CCc1ccccc1 (stereo unspecified) | inactive | inactive |  |  | inactive | inactive | inactive | inactive |  | 4% (inactive) | 
16 | CC1COc2c(N3CCN(C)CC3)c(F)cc3c(=O)c(C(=O)O)cn1c23 (stereo unspecified) | inactive | inactive | inactive | 6.09% | inactive | inactive | inactive | inactive | inactive | 1% (inactive) | 
17 | OCCN1CCN(CCCN2c3ccccc3Sc3ccc(C(F)(F)F)cc32)CC1 | inactive | inactive | inactive | 1.55% | inactive | inactive | inactive | inactive |  | 1.88% (inactive) | 
18 | NS(=O)(=O)c1cc2c(cc1Cl)NCNS2(=O)=O | inactive |  | inactive | -1.09% | inactive | inactive | inactive | inactive | inactive | 0.938% (inactive) | 
19 | CNCCCC12CCC(c3ccccc31)c1ccccc12 | inactive |  | inactive | 1.81% | inactive | inactive | inactive | inactive | inactive | 3.31% (inactive) | 
20 | Cc1cnc(C(=O)NCCc2ccc(S(=O)(=O)NC(=O)NC3CCCCC3)cc2)cn1 | inactive |  | inactive | -0.248% | inactive |  | inactive | inactive |  |  | 
21 | Cn1ccc2cc3c(cc21)CCN3C(=O)Nc1cccnc1 |  | inactive | inactive | -2.16% | inactive | inactive | inactive | inactive |  | 0.875% (inactive) | 
22 | NC12CC3CC(CC(C3)C1)C2 | inactive | inactive |  |  | inactive |  | inactive |  |  |  | 
23 | O=c1[nH]cc(F)c(=O)[nH]1 |  | inactive |  |  | inactive | inactive | inactive | inactive |  | 0.812% (inactive) | 
